According to PubChem BioAssay (NCI):
This is part of a sample that, as a whole, favours compounds with a hit. Of some 83,000 tested, about 20% had one in any assay.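 96-well plates, one dose, 48 hours. Percent growth reported; active if below 10.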 A number with no mark means an inactive call. Active and inactive are the calls of the source.

Legend:
Assay in all cases: NCI-60 one-dose screen, 48 h (100 = growth as untreated, 0 = no growth, -100 = all killed)
Details in all cases: 10 µM unless noted
NCI-H23 lung = test system: NCI-H23 lung
NCI-H226 lung = test system: NCI-H226 lung
NCI-H322M lung = test system: NCI-H322M lung
HOP-62 NSCLC = test system: HOP-62 NSCLC
NCI-H460 lung = test system: NCI-H460 lung
HOP-92 NSCLC = test system: HOP-92 NSCLC
NCI-H522 lung = test system: NCI-H522 lung
A549/ATCC NSCLC = test system: A549/ATCC NSCLC
786-0 renal = test system: 786-0 renal
COLO 205 colon = test system: COLO 205 colon

SMILES	growth (NCI-H23 lung)	growth (NCI-H226 lung)	growth (NCI-H322M lung)	growth (HOP-62 NSCLC)	growth (NCI-H460 lung)	growth (HOP-92 NSCLC)	growth (NCI-H522 lung)	growth (A549/ATCC NSCLC)	growth (786-0 renal)	growth (COLO 205 colon)
CCn1c2ccc(O)cc2c2c(C)c3c[n+](C(C)C)ccc3c(C)c21	36.3%	66.8%	41.8%	43%	9.02% (active)	51.2%	19.9%	69.1%	56.1%	13.1%
Cc1nc2sc(C(=O)Nc3ccc(Cl)cc3)c(N)c2cc1C(O)c1ccccc1 (stereo not given)	42.6%	57%	57.6%	45.1%	17.4%	44.8%	33.2%	42.1%	46.5%	29.6%
CN(CCC#N)c1ccc(/C=C2\NC(=O)NC2=O)cc1	89.5%	96.7%	103%	99.3%	98.4%	79.2%	38.7%	111%	88%	95.8%
O=C1NC(=O)c2c1c1c3ccccc3[nH]c1c1oc3ccc(F)cc3c21	61.9%	54%	50.7%	64.8%	52.9%	70.1%	50.4%	86%	90.3%	79.4%
COC1=CC(c2ccc[nH]2)=N/C1=C\c1[nH]c(C)c(CC(=O)OCc2ccccc2)c1C	6.16% (active)	10.5%	25.9%	1.96% (active)	7.86% (active)	-16.8% (active)	-33.4% (active)	5.03% (active)	-23.7% (active)	-4.75% (active)
CC[C@]12C=CCN3CC[C@@]4(c5ccc(OC)cc5N(C)[C@H]4[C@@](O)(C(=O)OC)[C@@H]1OC(=O)CCCN1CCOCC1)[C@@H]32	106%	108%	106%	99.1%	111%	94.5%	100%	101%	96.9%	108%
O=C1/C=C/[C@@H](O)[C@@H]2C[C@@H](O)C[C@H]2/C=C/CCC[C@H](CCOCc2ccccc2)O1	7.5% (active)	-32.3% (active)	31%	30.9%	16.2%	-16% (active)	-38.8% (active)	14.5%	-51% (active)	-74.5% (active)
COc1ccc2c(c1)c(-c1ccc(-c3cn(C)c4ccc(OC)cc34)[nH]1)cn2C	34.2%	58.8%	71%	83.3%	30.1%	-7.36% (active)	-47.8% (active)	28.8%	65%	-58.2% (active)
C=CC(=O)NCCOc1cccc(Nc2cc(NCCCNC(=O)C3CCC3)c(Br)cn2)c1	-25.8% (active)	-14.1% (active)	-6.07% (active)	-22.4% (active)	-18% (active)	-28.5% (active)	-19.3% (active)	-16.7% (active)	-35.7% (active)	-42.7% (active)
CC1(C)CCC(S(=O)(=O)c2ccc3c(c2)/C(=N\O)c2cc(S(=O)(=O)N4CCN(c5ccc(F)cc5O)CC4)ccc2-3)CC1	-76.8% (active)	-57% (active)	-46.9% (active)	-88.1% (active)	-78% (active)	-50.4% (active)	-82.6% (active)	-92.9% (active)	-89.9% (active)	-88.8% (active)
COc1ccc2cc(-c3cnc4nonc4n3)ccc2c1	30.6%	52.6%	54.5%	37.4%	74.4%	80.8%	7.22% (active)	36%	41.4%	16.8%
COc1cc(-c2nc3ccc(C)cc3[nH]2)ccc1OCC(=O)N=Nc1c(O)[nH]c2ccc(Cl)cc12	23.2%	86.8%	36.9%	18.3%	-56.1% (active)	2.42% (active)	20.6%	29.7%	-82.5% (active)	-15.9% (active)
O=C(CCCCCCN1CC(=O)N2[C@@H](c3ccc(Cl)cc3)c3[nH]c4ccccc4c3C[C@H]2C1=O)NO	71.3%	90.2%	70.3%	66.4%	67.6%	15.3%	38.2%	93.6%	83.9%	75.3%
